The values that follow come from PubChem BioAssay AID651820 (National Center for Advancing Translational Sciences (NCATS), 2012).

Molecules are shown by their SMILES. Out of some 340,000 compounds screened, about 12,000 (3.5%) were called active. Inconclusive results (about 18%) are left out. For the sample, actives were picked, then their nearest neighbours and some compounds at random. Unmarked numbers belong to inactive results. The call rests on the fitted dose curve; in most records, active means well fitted inhibition curve with a large enough effect; inconclusive means small, poorly fitted or top-dose-only effect, or another doubt; inactive means no such curve, though single readings can be large or run the other way.
On the % scale 0 is the no-effect control and ±100 the full control effect; potency means the concentration at half of the fitted maximal effect.

A short description of this assay: qHTS Assay for Inhibitors of Hepatitis C Virus (HCV). As to conditions: Huh7.5.1 HCVcc-Cre infection, luciferase reporter, 44 h; series mostly up to 41.8 µM; activity change, negative = inhibition: at the top concentration. Put shortly: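 Antiviral activity was scored by luciferase reporter output from cells infected with HCVcc-Cre (~0.5 moi) in presence of compound, 44 h infection period, cells seeded 1,000/well 4 h prior.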
A general note: In qHTS, concentration-response curves come from the screen itself.
With `Cc1ccc(OCCOCCOc2ccc(Br)cc2/C=N\NC(=O)c2ccncc2)cc1`, the “activity change, negative = inhibition” value is 4.5%.
On the same count and under the same terms, under `COC(=O)C1=C(c2cc3ccccc3s2)C[C@@H]2CC[C@H]1N2C(=O)NC(C)C` stands -26.4%; under `COc1cccc(CNC(C)C(=O)Nc2ccc(S(=O)(=O)N3CCCC3)cc2)c1` (stereo not drawn), -22%; under `Cc1cccc(-n2c(=O)c3c(C)c(C)sc3n(CC(N)=O)c2=O)c1`, 6.73%.
On the same count and under the same terms, then `Cc1ccc(S(=O)(=O)N2CCC(C(=O)OCC(=O)N(C)c3ccccc3)CC2)cc1C`, with -3.89%; and `CCN(C(=O)CSc1nnnn1-c1ccccc1OC)C1CCS(=O)(=O)C1` (stereo not drawn), with 7.75%.
Consider `CCN(CC)P(=O)(Nc1ccc(SC(F)F)cc1)c1ccc(N(C)C)cc1NC(=O)c1ccco1` (stereo not drawn), for which the Potency is 22.4 µM (active).
Take `O=C(COC(=O)c1cc(S(=O)(=O)N2CCOCC2)ccc1Cl)NCCc1ccccc1`: the “activity change, negative = inhibition” value was 5.53%.
Consider `NC(N)=N/N=C/c1ccc(OCc2ccc(Cl)cc2Cl)cc1`, for which the Potency was 11.2 µM (active).
With `O=C(Nc1cc2c3c(c1)CC(=O)N3CCC2)c1ccccc1F`, the “activity change, negative = inhibition” value was -15%.
Take `CCOC(=O)C1=C(C)Nc2sc(C(=O)c3ccc(Br)cc3)c(N)c2C1c1ccc(C(=O)OC)cc1` (stereo not drawn): the Potency is 8.91 µM (active).
The same measure, in the same setting: then `c1ccc(-c2nc(NCc3ccco3)c3ccccc3n2)cc1`, with 10 µM (active).
Consider `CCC(CO)Oc1cc(NC(=O)c2cccc(F)c2)c2ncn(C(C)C)c2c1` (stereo not drawn), for which the Potency was 0.562 µM (active).
On to `O=C(NN=Cc1ccc(N2CCOCC2)cc1)c1cc2ccccc2cc1O`, for which the “activity change, negative = inhibition” value is -0.628%.
Same read-out and setting: under `Cc1cccc(NC(=S)NC(=O)c2ccc(Br)o2)c1` stands -5.17%.
On the same count and under the same terms, under `CCCCCCCCCCCCN1[C@@H](CC(C)=O)c2cc(F)cc(F)c2S1(=O)=O` stands 7.87%; under `Cc1ccnc(SCC(=O)Nc2cccc(S(=O)(=O)N3CCOCC3)c2)n1`, 2.31%.
For `NS(=O)(=O)c1ccc(CCNC(=O)CCCn2c(SCC(=O)N3CCCC3)nc3ccsc3c2=O)cc1`, the Potency was 2 µM (active).
Turning to `COc1ccc([C@@H]2[C@@H]3C(=O)N(C(C)(C)C)C(=O)[C@@H]3[C@]3(Cc4ccccc4)C(=O)N(c4cccc(Br)c4)C(=O)N23)cc1`, the “activity change, negative = inhibition” value was -3.64%.
Still for that read-out and setting: then `CCCCn1c(N)c(N(CC(C)C)C(=O)C2CSC3(C)CCC(=O)N23)c(=O)[nH]c1=O` (stereo not drawn), with 0.302%; and `O=C(OCC(=O)N1CCN(C(=O)c2ccco2)CC1)c1ccc(Cl)c(Cl)c1`, with -4.4%.
Same read-out and setting: under `C#CCOCCOCCOCCNc1nc(N2CCN(C(=O)Cn3cc(CCO)nn3)CC2)nc(N2CCN(C(=O)Cn3cc(CCCN=C(N)N)nn3)CC2)n1` stands 42.9%.
For `CC(C)(C)OC(=O)N[C@H](C(=O)OC(C)(C)C)c1ccc(Br)cc1`, the “activity change, negative = inhibition” value was -6.12%.
For `O=C(Nc1cccc(NC(=O)c2cccc(F)c2)c1)c1ccccc1`, the “activity change, negative = inhibition” value was -10.3%.
The same measure, in the same setting: then `CC(=O)OCC(=O)C1(O)CCC2C3CC(C)C4=CC(=O)CCC4(C)C3C(O)CC21C` (stereo not drawn), with 7.93%; and `CC1CCN(c2c(NCc3ccc(C(=O)NCc4ccccc4)cc3)c(=O)c2=O)CC1`, with -9.89%.
On the same count and under the same terms, under `CC(OC(=O)c1cc2ccccc2[nH]1)C(=O)N(C)c1ccccc1` (stereo not drawn) stands -6.2%.
`CCN(CC)c1ccc(C(=O)N/N=C/c2ccc(N3CCOCC3)cc2)cc1`: the “activity change, negative = inhibition” value was 1.15%.
In the case of `Cc1ccccc1CSCCNC(=O)c1ccc(N(C)S(=O)(=O)c2ccccc2)cc1`, the Potency was 10 µM (active).
`Cc1cccc[n+]1CC(=O)c1ccccc1`: the “activity change, negative = inhibition” value was -7.73%.
The same measure, in the same setting: then `Cc1ccc(S(=O)(=O)NCCC(=O)NC2CCN(Cc3ccccc3)CC2)cc1`, with -7.73%; and `CC(=O)N1CCc2ccc(N)cc21`, with 18%; and `NC(=O)c1ncn([C@@H]2O[C@H](CN=C3NS(=O)(=O)c4ccccc43)[C@@H](O)[C@H]2O)n1`, with 13.5%.
Regarding `CC(=O)c1cccc(NC(=O)c2cc(C)nn2-c2ccccc2)c1`, the “activity change, negative = inhibition” value is 24.4%.
Still for that read-out and setting: under `COc1cc(/C=C/C(=O)OCC(=O)NCCCc2ccccc2)ccc1O` stands -14.3%.
As to `O=C1CC(C(=O)O)NC(=S)N1` (stereo not drawn), the “activity change, negative = inhibition” value is -0.0683%.
The same measure, in the same setting: under `COc1cccc(NC(=O)COC(=O)c2ccc3ccccc3n2)c1` stands 9.47%; under `O=C(CNC(=O)c1n[nH]c2ccccc12)Nc1cc(Cl)ccc1Cl`, 3.28%.
Still for that read-out and setting: then `O=C(CCCCCn1c(=S)[nH]c2cc3c(cc2c1=O)OCO3)N1CCN(c2ccc(F)cc2)CC1`, with -11.6%; and `CCCCn1c(N)c(N(CCC(C)C)C(=O)c2ccc(COc3ccccc3)o2)c(=O)[nH]c1=O`, with -10.5%.
Consider `CN1CCOC1c1ccc(C2OCCN2C)cc1` (stereo not drawn), for which the “activity change, negative = inhibition” value was 17.6%.
Take `Cc1ccccc1OCC(=O)Nc1ccc(N2CCN(C(=O)C(C)C)CC2)c(Cl)c1`: the Potency was 31.6 µM (active).
The same measure, in the same setting: under `COc1ccccc1C(=O)Nc1ccc(C)c(S(=O)(=O)N2CCCCC2)c1` stands 7.08 µM (active).
Regarding `Cc1ccc(NC(=O)COC(=O)C2CC2)cc1S(=O)(=O)N1CCOCC1`, the “activity change, negative = inhibition” value was 11%.
With `Cc1ccccc1OCC(=O)Nc1ccc2c(c1)ncn2C`, the “activity change, negative = inhibition” value is -14.5%.
Take `Cc1cc(C(=O)Nc2ccc(C)c(S(=O)(=O)N3CCOCC3)c2)c2ccccc2n1`: the Potency was 11.2 µM (active).
As to `Cc1ccc(NC(=O)CCC(=O)N2CCC(c3ccccc3)=N2)cc1S(=O)(=O)N1CCCCC1`, the “activity change, negative = inhibition” value was 13.3%.
The same measure, in the same setting: then `Cc1ccccc1OCC(=O)Nc1ccc(S(=O)(=O)N2CCOCC2)cc1`, with -9.36%.
For the compound `CCc1ccccc1OCC(=O)Nc1ccc(C)c(S(=O)(=O)N2CCCCCC2)c1`, the Potency is 3.55 µM (active).
For `Cc1ccc(NC(=O)C2CC2)cc1S(=O)(=O)N1CCOCC1`, the “activity change, negative = inhibition” value is 7.05%.
Same read-out and setting: then `COc1ccc(NC(=O)C2=NNC(=O)CC2)cc1S(=O)(=O)N1CCCCC1`, with 10.7%; and `COc1ccccc1C(=O)Nc1ccc(OCC(=O)N2CCCCC2)cc1`, with 9.06%.
Consider `Cc1ccc(NC(=O)c2ccccn2)cc1S(=O)(=O)N1CCOCC1`, for which the “activity change, negative = inhibition” value is -0.0506%.
